# Earlier results, collected in PubChem BioAssay AID977611.
# In all, about 3,900 compounds went through this assay and about 3,900 (100%) were called active. Cut-off not given; nearly all actives show Kd up to about 4200 µM. The set was probably picked from earlier hits. The list shows a part of the results. Numbered stars: 1 amine (or outer) side, 2 acyl side, 3 side chain; on linkers, the order of the positions; unused ones are H or OH. Bridge positions count the residues as written; N and C are the ends. Where a SMILES comes first, the peptide text is derived from it. Non-standard residues stand in square brackets, D forms with d. Square brackets hold non-standard residues; d marks the D form. Residues, ends and D or L forms follow the SMILES beside them. Peptide text beside a SMILES is read from it. [ ]: non-standard residue; d: D form. Thr(P(OH)3+) = C[C@@H](O[P+](O)(O)O)[C@H](N)C(=O)O; Orn(CH(NH2)2) = NC(N)NCCC[C@H](N)C(=O)O; Cha = N[C@@H](CC1CCCCC1)C(=O)O; Orn = NCCC[C@H](N)C(=O)O; X1 = O=C(C[*:1])[*:2]; Aib = CC(C)(N)C(=O)O
# Test: PubChem AID 977611
# Details: PDB protein-ligand complexes, literature Kd
compound,measurement,setting,value
CC(C)C[C@H](NC(=O)[C@H](CCC(=O)O)NC(=O)[C@H](CCC(N)=O)NC(=O)[C@@H](NC(=O)[C@H](CO)NC(=O)[C@@H](N)C(C)C)[C@@H](C)O[P+](O)(O)O)C(=O)N[C@@H](Cc1ccc(O)cc1)C(=O)N[C@@H](CO)C(=O)O (H-VS[Thr(P(OH)3+)]QELYS-OH),Kd,"protein: mammalian MDC1 FHA domain, PDB entry 3va4",40000 nM (active)
H-DDFGGFEAAET-OH,Kd,"protein: ADP-ribosylation factor binding protein GGA1, PDB entry 1om9",70000 nM (active)
H-EWGPWV-NH2,Kd,"protein: AP-1 COMPLEX SUBUNIT GAMMA-LIKE 2, PDB entry 2ymt",10 nM (active)
CC(C)C[C@@H](NC(=O)[C@H]1CCCN1C(=O)[C@@H](Cc1c[nH]c2ccccc12)NC(=O)[C@@H](Cc1c[nH]c2ccccc12)NC(=O)[C@H](N)CC(=O)O)C(=O)N[C@H](C)C(=O)N[C@H](Cc1ccccc1)C(=O)N[C@H](CCC(=O)O)C(=O)N[C@H](C)C(=O)N[C@H](CC(C)C)C(=O)N[C@H](CC(C)C)C(=O)N[C@H](CCCNC(N)N)C(=O)O,Kd,"protein: human MDM2 (Synthetic construct, 25-109), PDB entry 3iwy",53 nM (active)
H-EPQAPWME-OH,Kd,"protein: antibody Fab, PDB entry 3uyr",127 nM (active)
C[C@H](NC(=O)[C@@H](N)CO)C(=O)N[C@@H](CCCNC(N)N)C(=O)N[C@@H](Cc1c[nH]c2ccccc12)C(=O)N[C@@H](CCCNC(N)N)C(=O)N[C@@H](Cc1ccccc1)C(=O)N1CCC[C@H]1C(=O)N[C@@H](C)C(=O)N[C@@H](CCCNC(N)N)C(=O)N1CCC[C@H]1C(=O)NCC(=O)N[C@H](C(=O)O)[C@@H](C)O,Kd,"protein: Menin (A541T mutation), PDB entry 4gq6",53 nM (active)
CC(C)C[C@H](NC(=O)[C@H](Cc1c[nH]c2ccccc12)NC(=O)[C@H](CC(=O)O)NC(=O)[C@H](CCC(N)=O)NC(=O)[C@H](CC(N)=O)NC(=O)[C@H](CCCNC(N)N)NC(=O)[C@@H]1CCCN1C(=O)CNC(=O)[C@@H](N)CCC(=O)O)C(=O)O (H-EGP[Orn(CH(NH2)2)]NQDWL-OH),Kd,"protein: H-2 class I histocompatibility antigen (Y159F mutation), PDB entry 4iho",8000 nM (active)
H-SVPIQCTDKTDKQEALFK-OH,Kd,"protein: human tumor necrosis factor receptor(TRAF3), PDB entry 1l0a",23900 nM (active)
H-SAVLQKKITDYFHPKK-OH,Kd,"protein: human proliferating cell nuclear antigen(PCNA), PDB entry 1vyj",100 nM (active)
CSCC[C@H](NC(=O)[C@H](CCCCN)NC(=O)[C@@H](N)CCCCN)C(=O)N[C@H](C(=O)N[C@@H](Cc1ccccc1)C(=O)N[C@@H](CCC(N)=O)C(=O)N[C@H](C(=O)N1CCC[C@H]1C(=O)N[C@H](C(=O)N[C@@H](CC(=O)O)C(=O)N1CCC[C@H]1C(=O)N[C@@H](CC(C)C)C(=O)N[C@@H](CCC(=O)O)C(=O)O)[C@@H](C)O)[C@@H](C)O[P+](O)(O)O)[C@@H](C)O (H-KKMTFQ[Thr(P(OH)3+)]PTDPLE-OH),Kd,"protein: FHA1 Domain of Rad53, PDB entry 1k3n",10200 nM (active)
CC[C@H](C)[C@H](NC(=O)[C@H](CC(=O)O)NC(=O)[C@H](Cc1ccc(O)cc1)NC(=O)[C@H](C)NC(=O)[C@H](C)NC(=O)CN)C(=O)N[C@@H](CO[P+](O)(O)O)C(=O)N[C@@H](CCC(N)=O)C(=O)N[C@H](C(=O)N[C@@H](Cc1ccccc1)C(=O)N1CCC[C@H]1C(=O)N[C@@H](Cc1ccccc1)C(=O)N[C@@H](C)C(=O)N[C@@H](C)C(=O)O)C(C)C,Kd,"protein: Breast cancer type 1 susceptibility protein, PDB entry 1t2v",400 nM (active)
CCCCCCCCNc1cc(-c2ccc(OC)cc2)nc(N)n1,Kd,"protein: Acetylcholine-binding protein AChBP, PDB entry 4qaa",360 nM (active)
O=c1ccn([C@@H]2O[C@H](CO[P+](O)(O)N[P+](O)(O)O[P+](O)(O)O)[C@@H](O)[C@H]2O)c(=O)[nH]1,Kd,"protein: Poly(A) RNA polymerase protein cid1, PDB entry 4nkt",1080 nM (active)
O=c1ccn([C@H]2C[C@H](O)[C@@H](CO[P+](O)(O)N[P+](O)(O)O[P+](O)(O)O)O2)c(=O)[nH]1,Kd,"protein: DUTPase, PDB entry 4gv8",320 nM (active)
O=c1ccn([C@@H]2O[C@H](CO[P+](O)(O)O)[C@@H](O)[C@H]2O)c(=O)[nH]1,Kd,"protein: Orotidine 5'-phosphate decarboxylase, PDB entry 3w07",420000 nM (active)
C[C@H]1O[C@@H](n2ccc(=O)[nH]c2=O)[C@H](O)[C@@H]1O,Kd,"protein: GLUCOSYL-3-PHOSPHOGLYCERATE SYNTHASE (GpgS), PDB entry 4de7",16000 nM (active)
O=[N+]([O-])c1ccc2c(ccn2[C@H]2C[C@H](O)[C@@H](CO[P+](O)(O)O[P+](O)(O)O[P+](O)(O)O)O2)c1,Kd,"protein: Ribonucleoside-diphosphate reductase large chain 1, PDB entry 3rsr",44000 nM (active)
H-EDDDIKQLAAWAT-OH,Kd,"protein: Programmed cell death 6-interacting protein, PDB entry 3c3r",41000 nM (active)
H-KIIDTGGGFIL-OH,Kd,"protein: DNA excision repair protein ERCC-1, PDB entry 2jnw",780 nM (active)
CC[C@H](C)[C@H](NC(=O)[C@H](Cc1ccc(O)cc1)NC(=O)[C@H](Cc1c[nH]c2ccccc12)NC(=O)[C@H](CC(C)C)NC(=O)[C@H](Cc1c[nH]c2ccccc12)NC(=O)[C@H](CC(N)=O)NC(=O)[C@@H](NC(=O)[C@@H](NC(=O)[C@H](CC(=O)O)NC(=O)[C@H](Cc1ccccc1)NC(=O)[C@H](Cc1c[nH]c2ccccc12)NC(=O)[C@@H](N)CC(N)=O)[C@@H](C)CC)[C@@H](C)O)C(=O)N[C@@H](CCCCN)C(=O)N[C@@H](CCCCN)C(=O)N[C@@H](CCCCN)C(=O)N[C@@H](CCCCN)C(=O)O,Kd,"protein: human fab 4e10, PDB entry 2fx7",20 nM (active)
H-TKIDWNKIA-OH,Kd,"protein: Protein S100-B, PDB entry 3iqq",2900 nM (active)
CC[C@H](C)[C@H](NC(=O)[C@H](Cc1c[nH]c2ccccc12)NC(=O)[C@H](CC(=O)O)NC(=O)[C@H](CCC(=O)O)NC(=O)[C@H](CC(C)C)NC(=O)[C@@H](N)Cc1ccc(O)cc1)C(=O)N[C@@H](CCCCN)C(=O)N[C@@H](Cc1ccc(O)cc1)C(=O)N[C@@H](CC(N)=O)C(=O)N[C@@H](CC(N)=O)C(=O)N[C@H](C=O)CCC(N)=O (H-YLEDWIKYNNQ-aldehyde),Kd,"protein: FAB F22-4, PDB entry 3ggw",2900 nM (active)
CC(C)C[C@H](NC(=O)[C@H](Cc1ccc(O)cc1)NC(=O)[C@@H](CCCCN)NC(=O)[C@@H](CO)NC(=O)[C@H](Cc1ccccc1)NC(=O)[C@H](CC1CCCCC1)NC(=O)[C@H](CC(=O)O)NC(=O)[C@H](CO)NC(=O)[C@@H](N)CCCCN)C(=O)N[C@@H](Cc1c[nH]c2ccccc12)C(=O)N[C@@H](CO)C(=O)N[C@@H](CO)C(=O)N[C@@H](CCCCN)C(=O)O (H-KSD[Cha]F[dS][dK]YLWSSK-OH),Kd,"protein: human Urokinase plasminogen activator surface receptor(uPAR/CD87), PDB entry 1ywh",16.4 nM (active)
CC[C@H](C)[C@H](NC(=O)[C@H](Cc1ccccc1)NC(=O)[C@H](C)N)C(=O)N[C@H](C(=O)N[C@@H](Cc1c[nH]c2ccccc12)C(=O)N[C@@H](CC(C)C)C(=O)N[C@@H](C)C(=O)N[C@@H](CCCNC(N)N)C(=O)N[C@@H](CCCNC(N)N)C(=O)N[C@@H](CC(C)C)C(=O)N[C@@H](CCCCN)C(=O)N[C@@H](CCCCN)C(=O)NCC(=O)N[C@@H](CCCCN)C(=O)N[C@@H](CCCCN)C(=O)O)[C@@H](C)CC (H-AFIIWLA[Orn(CH(NH2)2)][Orn(CH(NH2)2)]LKKGKK-OH),Kd,"protein: Calmodulin, PDB entry 2lgf",2700 nM (active)
H-DEEALKQLAEWVS-OH,Kd,"protein: Programmed cell death 6-interacting protein, PDB entry 3c3o",44000 nM (active)
CC(C)C[C@H](NC(=O)[C@@H](NC(=O)CNC(=O)[C@H](Cc1ccc(O)cc1)NC(=O)[C@@H](NC(=O)CNC(=O)[C@@H](NC(=O)[C@H](CCCNC(N)N)NC(=O)[C@H](CCCNC(N)N)NC(=O)[C@H](C)N)[C@@H](C)O)[C@@H](C)O)C(C)C)C(=O)N[C@@H](C)C(=O)N[C@@H](C)C(=O)N[C@@H](Cc1c[nH]c2ccccc12)C(=O)N[C@@H](C)C(=O)N[C@@H](C)C(=O)N[C@@H](C)C(=O)O (H-A[Orn(CH(NH2)2)][Orn(CH(NH2)2)]TGTYGVLAAWAAA-OH),Kd,"protein: mouse radixin FERM domain, PDB entry 1j19",16.4 nM (active)
CC[C@H](C)[C@H](NC(=O)[C@H](CC(=O)O)NC(=O)[C@H](Cc1ccccc1)NC(=O)[C@H](CCCNC(N)N)NC(=O)[C@H](CC(C)C)NC(=O)[C@H](CCCCN)NC(=O)[C@@H](N)CCCCN)C(=O)O (H-KKL[Orn(CH(NH2)2)]FDI-OH),Kd,"protein: Serine/threonine-protein phosphatase PP1-alpha catalytic subunit, PDB entry 3n5u",1200 nM (active)
CC[C@H](C)[C@H](NC(=O)[C@H](CCC(=O)O)NC(=O)[C@H](CC(N)=O)NC(=O)[C@H](CCC(=O)O)NC(=O)[C@@H](NC(=O)[C@H](Cc1c[nH]c2ccccc12)NC(=O)CNC(=O)[C@H](CO)NC(=O)[C@H](CCC(=O)O)NC(=O)[C@H](CCCCN)NC(=O)[C@H](CO)NC(=O)[C@H](CCCNC(N)N)NC(=O)CN)C(C)C)C(=O)N[C@@H](Cc1ccc(O)cc1)C(=O)N[C@@H](Cc1ccc(O)cc1)C(=O)O (H-G[Orn(CH(NH2)2)]SKESGWVENEIYY-OH),Kd,"protein: Talin-1, PDB entry 2k00",24000 nM (active)
CC[C@H](C)[C@@H]1NC(=O)[C@@H](NC(=O)[C@H](Cc2ccccc2)NC(=O)[C@H](Cc2c[nH]c3ccccc23)NC(=O)[C@@H](N)CC(N)=O)CSCC(=O)NCCC[C@@H](C(=O)N[C@@H](Cc2c[nH]c3ccccc23)C(=O)N[C@@H](CC(C)C)C(=O)N[C@@H](Cc2c[nH]c3ccccc23)C(=O)N[C@@H](CCCCN)C(=O)N[C@@H](CCCCN)C(=O)N[C@@H](CCCCN)C(=O)N[C@@H](CCCCN)C(=O)O)NC(=O)[C@H]([C@@H](C)O)NC1=O (H-NWFCIT[Orn]WLWKKKK-OH; linker 4-7 via X1),Kd,"protein: human fab 4e10, PDB entry 2fx9",17 nM (active)
CC[C@H](C)[C@H](NC(=O)[C@H](CC(C)C)NC(=O)[C@H](CCC(=O)O)NC(=O)[C@H](CCCNC(N)N)NC(=O)[C@H](CCCCN)NC(=O)[C@@H](N)CCCCN)C(=O)N[C@@H](CCC(=O)O)C(=O)N[C@@H](CO)C(=O)N[C@@H](CCCCN)C(=O)N[C@@H](Cc1c[nH]c2ccccc12)C(=O)N[C@@H](Cc1cnc[nH]1)C(=O)N[C@@H](CCCNC(N)N)C(=O)N[C@@H](CC(C)C)C(=O)N[C@@H](CC(C)C)C(=O)N[C@@H](Cc1ccccc1)C(=O)N[C@@H](Cc1cnc[nH]1)C(=O)N[C@@H](CC(=O)O)C(=O)N[C@@H](CCCCN)C(=O)N[C@@H](CCCCN)C(=O)O (H-KK[Orn(CH(NH2)2)]ELIESKWH[Orn(CH(NH2)2)]LLFHDKK-OH),Kd,"protein: Chlamydomonas reinhardtii caltractin (CRC-C), PDB entry 1oqp",50 nM (active)
CC[C@H](C)[C@H](NC(=O)[C@H](CC(=O)O)NC(=O)[C@H](Cc1ccccc1)NC(=O)[C@H](Cc1c[nH]c2ccccc12)NC(=O)[C@@H](N)CC(N)=O)C(=O)N[C@H](C(=O)N[C@@H](CC(N)=O)C(=O)NC(C)(C)C(=O)N[C@@H](CC(C)C)C(=O)N[C@@H](Cc1c[nH]c2ccccc12)C(=O)N[C@@H](CCCNC(N)N)C(=O)N[C@@H](CCCNC(N)N)C(=O)O)[C@@H](C)O (H-NWFDITN[Aib]LW[Orn(CH(NH2)2)][Orn(CH(NH2)2)]-OH),Kd,"protein: human fab 4e10, PDB entry 2fx8",302 nM (active)
H-TWIENKLYGM-OH,Kd,"protein: Dock 1 PTB domain, PDB entry 1uef",3200 nM (active)
H-KEEEDDDMKELENWAGSM-OH,Kd,"protein: Programmed cell death 6-interacting protein, PDB entry 3c3q",48000 nM (active)
